# Laboratory results reported in PubChem BioAssay (Tox21).
# A number with no mark means an inactive call. Inconclusive results are not listed. Entries that show only a call come without a potency. Activity calls are given as the source filed them. Unless noted, calls follow the shape of the dose curve; as a rule, active = well fitted curve in the direction sought with a large enough effect in the repeat runs; inconclusive = weak or mixed curves; inactive = no such curve, though single readings can be large; an effect the other way counts as inactive or inconclusive.
# Legend:
# [1] = qHTS assay to identify small molecule antagonists of the estrogen receptor alpha (ER-alpha) signaling pathway using the BG1 cell line in the presence of 0.1 nM 17-beta-estradiol - cell viability counter screen (AID 1259241); details: VM7Luc4E2 (BG1) viability, CellTiter-Fluor protease, 22 h, 0.1 nM estradiol agonist added; series mostly up to 92.4 µM; also: nearly all actives have a fitted effect of over 40% in size
# Procedure, shortened: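 CellTiter-Fluor read (30 min, 37C) on ER-alpha/ERE-luc VM7Luc4E2 cells; 22 hr compound treatment; agonist 0.1 nM E2 final; same-well multiplex.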
# [2] = qHTS assay to identify small molecule antagonists of the androgen receptor (AR) signaling pathway using the MDA cell line in the presence of 0.5 nM R1881 - cell viability counter screen (AID 1259242); details: MDA-kb2 viability, CellTiter-Fluor protease fluorescence, 16 h; series mostly up to 92.4 µM; also: nearly all actives have a fitted effect of over 45% in size
# Procedure, shortened: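 Cytotoxicity toward MDA-kb2 cells is measured by CellTiter-Fluor live-cell protease fluorescence after 16 hr compound exposure at 37C in the presence of 0.5 nM R1881 stimulator.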
# [3] = biological target: Androgen receptor (Homo sapiens) (UniProt P10275); assay: qHTS assay to identify small molecule antagonists of the androgen receptor (AR) signaling pathway using the MDA cell line in the presence of 0.5 nM R1881 (AID 1259243); details: MDA-kb2 MMTV-luciferase, R1881 0.5 nM, 16 h; series mostly up to 42.5 µM; also: nearly all actives have a fitted effect of over 50% in size; also: potency is read from the fitted curve at half-maximal effect
# Chain of Androgen receptor (Homo sapiens) (P10275 whole entry, looked up): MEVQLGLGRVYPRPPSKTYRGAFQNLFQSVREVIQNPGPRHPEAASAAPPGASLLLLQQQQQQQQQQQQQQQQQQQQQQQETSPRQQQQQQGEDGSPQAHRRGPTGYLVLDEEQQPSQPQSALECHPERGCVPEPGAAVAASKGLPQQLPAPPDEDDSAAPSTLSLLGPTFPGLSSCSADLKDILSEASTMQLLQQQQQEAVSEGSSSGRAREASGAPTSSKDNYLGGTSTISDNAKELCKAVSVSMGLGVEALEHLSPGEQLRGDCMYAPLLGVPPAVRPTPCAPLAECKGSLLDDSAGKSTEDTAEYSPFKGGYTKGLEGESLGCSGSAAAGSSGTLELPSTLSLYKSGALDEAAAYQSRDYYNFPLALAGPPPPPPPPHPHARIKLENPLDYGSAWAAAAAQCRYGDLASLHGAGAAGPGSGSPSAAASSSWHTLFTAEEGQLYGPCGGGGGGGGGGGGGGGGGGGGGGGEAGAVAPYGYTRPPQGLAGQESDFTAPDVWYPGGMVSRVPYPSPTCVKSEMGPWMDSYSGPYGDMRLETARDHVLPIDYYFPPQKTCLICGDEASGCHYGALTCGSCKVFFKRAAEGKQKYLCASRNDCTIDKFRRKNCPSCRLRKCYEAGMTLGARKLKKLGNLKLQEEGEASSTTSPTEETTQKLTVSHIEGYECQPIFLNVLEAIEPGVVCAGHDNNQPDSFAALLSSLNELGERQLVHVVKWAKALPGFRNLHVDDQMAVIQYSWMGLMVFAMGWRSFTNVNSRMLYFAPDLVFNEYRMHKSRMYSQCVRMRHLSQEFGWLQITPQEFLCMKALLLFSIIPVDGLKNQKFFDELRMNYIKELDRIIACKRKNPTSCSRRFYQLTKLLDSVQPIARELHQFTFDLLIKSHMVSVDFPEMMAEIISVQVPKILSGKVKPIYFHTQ
# Procedure, shortened: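 Steps: seed MDA-kb2 cells, incubate 5 hr at 37C; pin-transfer compounds in DMSO; add R1881 to 0.5 nM final; incubate 16 hr; add ONE-Glo, wait 30 min at room temperature; read luminescence.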
# [4] = biological target: Estrogen receptor (Homo sapiens) (UniProt P03372); assay: qHTS assay to identify small molecule antagonists of the estrogen receptor alpha (ER-alpha) signaling pathway using the BG1 cell line in the presence of 0.1 nM 17-beta-estradiol (AID 1259244); details: VM7Luc4E2 (BG1) ERE-luciferase, antagonist mode, 0.1 nM E2, 22 h; series mostly up to 92.4 µM; also: nearly all actives have a fitted effect of over 50% in size; also: potency is read from the fitted curve at half-maximal effect
# Chain of Estrogen receptor (Homo sapiens) (P03372 whole entry, looked up): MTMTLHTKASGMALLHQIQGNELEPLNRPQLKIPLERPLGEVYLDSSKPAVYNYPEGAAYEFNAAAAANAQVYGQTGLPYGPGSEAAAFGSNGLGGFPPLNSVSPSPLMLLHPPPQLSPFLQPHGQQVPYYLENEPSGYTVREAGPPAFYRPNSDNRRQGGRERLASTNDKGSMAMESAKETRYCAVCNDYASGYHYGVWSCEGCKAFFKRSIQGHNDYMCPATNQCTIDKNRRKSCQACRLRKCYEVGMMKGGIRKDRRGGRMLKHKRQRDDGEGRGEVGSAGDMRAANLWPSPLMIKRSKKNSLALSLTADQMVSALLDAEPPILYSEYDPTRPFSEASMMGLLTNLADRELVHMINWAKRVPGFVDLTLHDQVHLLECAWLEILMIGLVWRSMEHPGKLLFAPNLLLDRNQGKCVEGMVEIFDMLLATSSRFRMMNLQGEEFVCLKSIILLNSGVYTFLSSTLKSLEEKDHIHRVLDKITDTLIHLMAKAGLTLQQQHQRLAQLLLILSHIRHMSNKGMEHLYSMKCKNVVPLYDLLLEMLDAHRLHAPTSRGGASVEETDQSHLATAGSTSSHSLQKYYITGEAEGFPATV
# Procedure, shortened: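 After 5 days in hormone-depleted medium (charcoal-stripped serum, no phenol red), VM7Luc4E2 cells were seeded, incubated 24 h, then co-treated with compound and 0.1 nM (final) estradiol for 22 h before luminescence detection.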
# [5] = qHTS assay to identify small molecule phospholipidosis (PLD) inducers (AID 1259344; active = well fitted curve in the direction sought with a large enough effect; an effect the other way counts as inactive or inconclusive); details: HepG2 phospholipidosis, LipidTOX Red imaging, 24 h; series mostly up to 38.3 µM
# Procedure, shortened: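 HepG2 cells, 900/well, treated with compound plus LipidTOX Red for 24 h at 37 C; amiodarone positive and DMSO negative controls. Fixed with paraformaldehyde/Hoechst, then high-content imaging scored LipidTOX pit count and integrated intensity per well and per cell.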
# [6] = qHTS assay to identify small molecule HDAC inhibitors (AID 1259364); details: HCT-116 HDAC-Glo I/II luminescence, 2 h; series mostly up to 92.4 µM; also: nearly all actives have a fitted effect of over 45% in size; also: potency is read from the fitted curve at half-maximal effect; as to activity change, negative = inhibition: top concentration of the series differs between compounds
# Procedure, shortened: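 Homogeneous cell-based luminescent assay of endogenous class I/II HDAC activity; HCT-116 cells, 2 h compound exposure, 30 min HDAC-Glo development at RT.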
# [7] = qHTS assay to identify small molecule HDAC inhibitors - cell viability counter screen (AID 1259365); details: HCT-116 viability, CellTiter-Glo ATP luminescence, 2 h; series mostly up to 92.4 µM; also: nearly all actives have a fitted effect of over 50% in size
# Procedure, shortened: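 To flag cytotoxic hits, 1,500 wild-type HCT-116 cells per well, plated the day before, receive test compounds for 2hr at 37 C before CellTiter-Glo reagent and a luminescence read.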
# [8] = qHTS assay to identify small molecule agonists of the sonic hedgehog signaling (Shh) pathway - cell viability counter screen (AID 1259366); details: NIH/3T3 Gli1-Luc viability, CellTiter-Fluor, 24 h; series mostly up to 92.4 µM; also: nearly all actives have a fitted effect of over 50% in size
# Procedure, shortened: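 Fluorescence from CellTiter-Fluor reports live cells in this counter screen. NIH/3T3-derived Gli1-Luc reporter cells receive test compounds for 24hr at 37C; reagent goes in at 23hr.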
# [9] = qHTS assay to identify small molecule antagonists of the sonic hedgehog signaling (Shh) pathway - cell viability counter screen (AID 1259367); details: NIH/3T3 Gli1-Luc viability, CellTiter-Fluor, 24 h; series mostly up to 92.4 µM; also: nearly all actives have a fitted effect of over 55% in size
# Procedure, shortened: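 NIH/3T3-derived Gli1-Luc reporter cells, 2,000/well, plated 4 hr before compound addition, then stimulated with conditioned medium for 24 hr at 37C. Viability measured in the same wells by CellTiter-Fluor fluorescence, reagent added at 23 hr for 1 hr.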
# [10] = qHTS assay to identify small molecule agonists of the sonic hedgehog signaling (Shh) pathway (AID 1259368; calls by dose curve;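 also: NIH/3T3-derived 3T3Gli1-Luc cells carrying a stable Gli1-driven firefly luciferase reporter; nearly all actives have a fitted effect of over 15% in size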); details: NIH/3T3 Gli1-Luc reporter, luciferase, 24 h; series mostly up to 92.4 µM
# Procedure, shortened: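 Steps: seed 3T3 Gli1-Luc cells, incubate 4 hr at 37 C, pin-transfer compounds in DMSO alongside a positive control, incubate 24 hr, add luciferase detection reagent, wait 30 min at room temperature, read luminescence.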
compound,measurement,setting,value
CCCCCOc1ccc(C2SC(=O)NC2=O)cc1OCC (stereo not given),Potency,[1],inactive
same,outcome,[2],inactive
same,Potency,[3],inactive
same,Potency,[4],inactive
same,outcome,[5],inactive
same,Potency,[6],inactive
same,outcome,[7],inactive
same,Potency,[8],inactive
same,Potency,[9],inactive
same,Potency,[10],inactive
CCCC(CCC)(C(=O)OCC)C(=O)OCC,Potency,[1],inactive
same,outcome,[2],inactive
same,Potency,[3],inactive
same,Potency,[4],inactive
same,Potency,[6],inactive
same,outcome,[7],inactive
same,Potency,[8],inactive
same,Potency,[9],inactive
same,Potency,[10],inactive
COC(C)CCO (stereo not given),Potency,[1],inactive
same,outcome,[2],inactive
same,Potency,[3],inactive
same,Potency,[6],inactive
same,outcome,[7],inactive
same,Potency,[8],inactive
same,Potency,[9],inactive
same,Potency,[10],inactive
CC1=C2[C@H](/C=C(\C)C(=O)O)CC[C@@H](C)[C@H]2CC1,Potency,[1],inactive
same,outcome,[2],inactive
same,Potency,[3],31.8 µM (active)
same,Potency,[4],63.4 µM (active)
same,Potency,[6],inactive
same,outcome,[7],inactive
same,Potency,[10],inactive
Cc1cc2nc(N)sc2cc1C,Potency,[1],inactive
same,outcome,[2],inactive
same,Potency,[3],inactive
same,Potency,[6],0.276 µM (active)
same,outcome,[7],inactive
same,Potency,[8],inactive
same,Potency,[9],inactive
same,Potency,[10],inactive
CO[C@@]1(NC(=O)CSCC#N)C(=O)N2C(C(=O)O)=C(CSc3nnnn3C)CS[C@@H]21,Potency,[1],inactive
same,outcome,[2],inactive
same,Potency,[4],inactive
same,outcome,[5],inactive
same,Potency,[6],inactive
same,outcome,[7],inactive
same,Potency,[8],inactive
same,Potency,[9],inactive
same,Potency,[10],inactive
CC(C)c1ccccc1,Potency,[1],inactive
same,outcome,[2],inactive
same,Potency,[3],inactive
same,Potency,[4],inactive
same,Potency,[6],inactive
same,outcome,[7],inactive
same,Potency,[8],inactive
same,Potency,[9],inactive
same,Potency,[10],inactive
CC(=O)O[C@H]1CC[C@@]2(C)C(=CC[C@@H]3[C@@H]2CC[C@]2(C)C(C(C)=O)=CC[C@@H]32)C1,Potency,[1],inactive
same,outcome,[2],inactive
same,Potency,[3],11.9 µM (active)
same,Potency,[4],inactive
same,Potency,[6],inactive
same,outcome,[7],inactive
same,Potency,[10],inactive
OC[C@H]1O[C@@H](O[C@H]2[C@H](O)[C@@H](O)[C@H](O)O[C@@H]2CO)[C@H](O)[C@@H](O)[C@H]1O,Potency,[1],inactive
same,outcome,[2],inactive
same,Potency,[3],inactive
same,Potency,[4],inactive
same,Potency,[6],inactive
same,outcome,[7],inactive
same,Potency,[8],inactive
same,Potency,[9],inactive
same,Potency,[10],inactive
CCCOc1ccc2c(c1)CC[C@@H]1[C@@H]2CC[C@]2(C)C(OC)CC[C@@H]12 (stereo not given in full),Potency,[1],inactive
same,outcome,[2],inactive
same,Potency,[3],13.3 µM (active)
same,Potency,[4],inactive
same,Potency,[6],inactive
same,outcome,[7],inactive
same,Potency,[8],inactive
same,Potency,[9],inactive
same,Potency,[10],inactive
CC(CNC1CCCCC1)OC(=O)c1ccccc1 (stereo not given),Potency,[1],inactive
same,outcome,[2],inactive
same,Potency,[4],inactive
same,outcome,[5],inactive
same,Potency,[6],inactive
same,outcome,[7],inactive
same,Potency,[8],inactive
same,Potency,[9],inactive
same,Potency,[10],inactive
OCCN(CCO)CCN(CCO)CCO,Potency,[1],inactive
same,outcome,[2],inactive
same,Potency,[3],inactive
same,Potency,[4],inactive
same,Potency,[6],inactive
same,outcome,[7],inactive
same,Potency,[8],inactive
same,Potency,[10],inactive
C[C@@H]1CN(c2c(F)c(F)c3c(=O)c(C(=O)O)cn(C4CC4)c3c2F)C[C@H](C)N1,"activity change, negative = cytotoxicity",[1],13.3% [at 19 µM]
same,"viability change, negative = cytotoxic",[2],2.13% [at 19 µM]
same,Potency,[3],inactive
same,"activity change, negative = inhibition",[4],0.469% [at 19 µM]
same,outcome,[5],inactive
same,"activity change, negative = inhibition",[6],-5.53% [at 19 µM]
same,"activity change, negative = cytotoxicity",[7],-3.08% [at 19 µM]
same,"viability change, negative = cytotoxic",[8],6.74% [at 19 µM]
same,"viability change, negative = cytotoxic",[9],-0.257% [at 19 µM]
same,activity change,[10],"3.53% [at 18.9 µM, stronger effect = higher value]"
CCc1cc2cc(OC)c(OC)cc2c(Cc2ccccc2)n1,Potency,[1],inactive
same,outcome,[2],inactive
same,Potency,[3],4.22 µM (active)
same,Potency,[6],inactive
same,outcome,[7],inactive
same,Potency,[8],inactive
same,Potency,[9],inactive
same,Potency,[10],inactive
C=CCc1cc(OC)c(O)c(C(=O)NCCO)c1,Potency,[1],inactive
same,outcome,[2],inactive
same,Potency,[4],inactive
same,outcome,[5],inactive
same,Potency,[6],inactive
same,outcome,[7],inactive
same,Potency,[8],inactive
same,Potency,[9],inactive
same,Potency,[10],inactive
CCOC(=O)[C@H](CCc1ccccc1)N[C@@H](C)C(=O)N1Cc2cc(OC)c(OC)cc2C[C@H]1C(=O)O,Potency,[1],inactive
same,outcome,[2],inactive
same,Potency,[4],inactive
same,outcome,[5],inactive
same,Potency,[6],inactive
same,outcome,[7],inactive
same,Potency,[8],inactive
same,Potency,[9],inactive
same,Potency,[10],inactive
CCCCCCCOC(=O)CCC,Potency,[1],inactive
same,outcome,[2],inactive
same,Potency,[4],inactive
same,Potency,[6],inactive
same,outcome,[7],inactive
same,Potency,[8],inactive
same,Potency,[9],inactive
same,Potency,[10],inactive
CC(C)C1=CC2=CC[C@@H]3[C@](C)(CCC[C@@]3(C)C(=O)O)[C@H]2CC1,Potency,[1],inactive
same,outcome,[2],inactive
same,Potency,[4],inactive
same,outcome,[5],inactive
same,Potency,[6],inactive
same,outcome,[7],inactive
same,Potency,[8],inactive
same,Potency,[9],inactive
same,Potency,[10],inactive
CNCCC(Oc1ccccc1OC)c1ccccc1 (stereo not given),Potency,[1],inactive
same,outcome,[2],inactive
same,Potency,[4],inactive
same,outcome,[5],inactive
same,Potency,[6],inactive
same,outcome,[7],inactive
same,Potency,[8],inactive
same,Potency,[9],inactive
same,Potency,[10],inactive
CC(C)(C)c1ccc(OC(=O)c2ccccc2O)cc1,Potency,[1],inactive
same,outcome,[2],inactive
same,Potency,[4],inactive
same,Potency,[6],27.3 µM (active)
same,outcome,[7],inactive
same,Potency,[8],inactive
same,Potency,[9],inactive
same,Potency,[10],inactive
CC(C)(CO)[C@@H](O)C(=O)NCCC(=O)O,Potency,[1],inactive
same,outcome,[2],inactive
same,Potency,[4],inactive
same,outcome,[5],inactive
same,Potency,[6],inactive
same,outcome,[7],inactive
same,Potency,[8],inactive
same,Potency,[9],inactive
same,Potency,[10],inactive
CCCCC(CC)COC(=O)COc1cc(Cl)c(Cl)cc1Cl (stereo not given),Potency,[1],inactive
same,outcome,[2],inactive
same,Potency,[4],inactive
same,Potency,[6],inactive
same,outcome,[7],inactive
same,Potency,[8],inactive
same,Potency,[9],inactive
same,Potency,[10],inactive
CC(C)C(=O)OCC(C)(C)C(O)C(C)C (stereo not given),Potency,[1],inactive
same,outcome,[2],inactive
same,Potency,[4],inactive
same,Potency,[6],inactive
same,outcome,[7],inactive
same,Potency,[8],inactive
same,Potency,[9],inactive
same,Potency,[10],inactive
O=C1C=CC(=O)O1,Potency,[1],inactive
same,outcome,[2],inactive
same,Potency,[4],inactive
same,Potency,[6],inactive
same,outcome,[7],inactive
same,Potency,[8],inactive
same,Potency,[9],inactive
same,Potency,[10],inactive
